Measured values taken from PubChem BioAssay (Tox21).
Records with an inconclusive call do not appear. Activity calls are given as the source filed them. Unless noted, the call rests on the fitted dose curve; in most records, active means well fitted curve in the direction sought with a large enough effect in the repeat runs; inconclusive means weak or mixed curves; inactive means no such curve, though single readings can be large; an effect the other way counts as inactive or inconclusive.

Legend:
[1] = qHTS assay to test for compound auto fluorescence at 535 nm (green) in HEK293 cells (AID 720680)
[2] = qHTS assay to test for compound auto fluorescence at 460 nm (blue) in HEK293 cell free culture (AID 720681)
How it was run: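 Test compounds were pinned into cell-free culture medium (DMEM with 10% FBS) and fluorescence was read directly at Ex/Em 405/460 nm. Signals were expressed as fluorescence equivalents of triamterene, with DMSO vehicle as control.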

[3] = qHTS assay to test for compound auto fluorescence at 535 nm (green) in HEK293 cell free culture (AID 720682)
How it was run: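 No cells present: wells hold DMEM supplemented with 10% FBS, into which compound or vehicle is pinned. Green emission is then recorded (485 nm excitation, 535 nm emission) and scaled to fluorescein.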

[4] = qHTS assay to test for compound auto fluorescence at 590 nm (red) in HepG2 cell free culture (AID 720684)
How it was run: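 Readout: intrinsic compound fluorescence at 590 nm emission after 540 nm excitation, scaled to Rose Bengal sodium. Matrix was cell-free MEM with 10% FBS; DMSO vehicle wells served as control.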

[5] = qHTS assay to test for compound auto fluorescence at 460 nm (blue) in HepG2 cell free culture (AID 720685)
How it was run: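 Cell-free plates of MEM plus 10% FBS received 23 nL compound or DMSO vehicle; blue-channel (405/460 nm) intensity scored against triamterene as reference fluorophore.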

[6] = qHTS assay to test for compound auto fluorescence at 535 nm (green) in HepG2 cell free culture (AID 720686)
[7] = qHTS assay to test for compound auto fluorescence at 460 nm (blue) in HepG2 cells (AID 720687)
How it was run: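 Cells (2,000/well in MEM with 10% FBS) attached overnight at 37 C, then were exposed to compound or DMSO for 1 hr at 37 C, 5% CO2. Fluorescence read at Ex/Em 405/460 nm, expressed as triamterene-equivalent signal.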

[8] = target: Glucocorticoid receptor (Homo sapiens) (UniProt P04150); experiment: qHTS assay to identify small molecule agonists of the glucocorticoid receptor (GR) signaling pathway (AID 720691; active means well fitted activation curve with a large enough effect in the signal ratio in the repeat runs, not every such curve was filed as active; the % refers to the signal ratio); conditions: GR-bla HeLa, beta-lactamase reporter ratio, 18 h; activation: at 62.4 µM (top of the series)
Chain of Glucocorticoid receptor (Homo sapiens) (P04150 whole entry, looked up): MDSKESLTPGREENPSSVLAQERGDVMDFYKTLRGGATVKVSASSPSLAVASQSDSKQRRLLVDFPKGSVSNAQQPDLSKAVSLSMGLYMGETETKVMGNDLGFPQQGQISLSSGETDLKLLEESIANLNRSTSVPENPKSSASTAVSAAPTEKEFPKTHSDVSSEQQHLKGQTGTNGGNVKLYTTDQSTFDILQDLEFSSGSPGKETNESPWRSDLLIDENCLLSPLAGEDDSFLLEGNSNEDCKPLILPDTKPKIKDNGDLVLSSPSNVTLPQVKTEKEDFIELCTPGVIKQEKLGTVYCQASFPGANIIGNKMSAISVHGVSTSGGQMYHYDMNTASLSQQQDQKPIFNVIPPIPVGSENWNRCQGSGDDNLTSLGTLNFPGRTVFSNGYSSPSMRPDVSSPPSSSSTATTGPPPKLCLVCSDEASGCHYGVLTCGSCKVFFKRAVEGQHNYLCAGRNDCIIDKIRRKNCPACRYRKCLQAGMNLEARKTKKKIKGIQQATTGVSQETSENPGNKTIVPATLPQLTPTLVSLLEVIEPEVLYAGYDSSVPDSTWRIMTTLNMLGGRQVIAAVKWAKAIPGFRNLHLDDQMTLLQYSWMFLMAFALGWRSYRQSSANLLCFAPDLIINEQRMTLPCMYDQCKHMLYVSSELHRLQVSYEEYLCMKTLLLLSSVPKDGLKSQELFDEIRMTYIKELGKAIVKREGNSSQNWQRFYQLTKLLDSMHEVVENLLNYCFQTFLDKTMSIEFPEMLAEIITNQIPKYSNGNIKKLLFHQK
How it was run: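 HeLa GR-bla reporter line; cells pre-incubated 4 h, compound in DMSO 18 h at 37 C; LiveBLAzer B/G FRET substrate 2 h RT; fluorescence intensity read-out.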

[9] = target: Glucocorticoid receptor (Homo sapiens) (UniProt P04150); experiment: qHTS assay to identify small molecule antagonists of the glucocorticoid receptor (GR) signaling pathway (AID 720692; active means well fitted inhibition curve with a large enough effect in the signal ratio in the repeat runs, not every such curve was filed as active; the % refers to the signal ratio)
How it was run: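 Read-out: beta-lactamase FRET substrate fluorescence, 2 h at room temperature, in HeLa cells stably carrying a GRE-driven bla reporter. Compounds were co-incubated with 5 nM dexamethasone agonist (final) for 18 h at 37 C.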

[10] = qHTS assay to identify small molecule antagonists of the glucocorticoid receptor (GR) signaling pathway - cell viability counter screen (AID 720693); further: nearly all actives have a fitted effect of over 55% in size
[11] = qHTS assay for identifying genotoxic compounds that show differential cytotoxicity against isogenic chicken DT40 cell lines with known DNA damage response pathways - wild type cell line (AID 743012); further: nearly all actives have a fitted effect of over 60% in size
How it was run: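 CellTiter-Glo luminescence readout of viability in wild type DT40 cells after 40 h compound exposure at 37 C/5% CO2; 300 cells/well; reagent incubated 30 min at room temperature before reading.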

[12] = qHTS assay for identifying genotoxic compounds that show differential cytotoxicity against isogenic chicken DT40 cell lines with known DNA damage response pathways - Rev3 mutant cell line (AID 743014); further: nearly all actives have a fitted effect of over 55% in size
[13] = qHTS assay for identifying genotoxic compounds that show differential cytotoxicity against isogenic chicken DT40 cell lines with known DNA damage response pathways - Rad54/Ku70 mutant cell line (AID 743015); further: nearly all actives have a fitted effect of over 60% in size
[14] = qHTS assay to identify small molecule antagonists of the androgen receptor (AR) signaling pathway - cell viability counter screen (AID 743033; further: nearly all actives have a fitted effect of over 45% in size)
[15] = target: Androgen receptor (Homo sapiens) (UniProt P10275); experiment: qHTS assay to identify small molecule antagonists of the androgen receptor (AR) signaling pathway (AID 743035; active means well fitted inhibition curve with a large enough effect in the signal ratio in the repeat runs, not every such curve was filed as active; the % refers to the signal ratio)
Chain of Androgen receptor (Homo sapiens) (P10275 whole entry, looked up): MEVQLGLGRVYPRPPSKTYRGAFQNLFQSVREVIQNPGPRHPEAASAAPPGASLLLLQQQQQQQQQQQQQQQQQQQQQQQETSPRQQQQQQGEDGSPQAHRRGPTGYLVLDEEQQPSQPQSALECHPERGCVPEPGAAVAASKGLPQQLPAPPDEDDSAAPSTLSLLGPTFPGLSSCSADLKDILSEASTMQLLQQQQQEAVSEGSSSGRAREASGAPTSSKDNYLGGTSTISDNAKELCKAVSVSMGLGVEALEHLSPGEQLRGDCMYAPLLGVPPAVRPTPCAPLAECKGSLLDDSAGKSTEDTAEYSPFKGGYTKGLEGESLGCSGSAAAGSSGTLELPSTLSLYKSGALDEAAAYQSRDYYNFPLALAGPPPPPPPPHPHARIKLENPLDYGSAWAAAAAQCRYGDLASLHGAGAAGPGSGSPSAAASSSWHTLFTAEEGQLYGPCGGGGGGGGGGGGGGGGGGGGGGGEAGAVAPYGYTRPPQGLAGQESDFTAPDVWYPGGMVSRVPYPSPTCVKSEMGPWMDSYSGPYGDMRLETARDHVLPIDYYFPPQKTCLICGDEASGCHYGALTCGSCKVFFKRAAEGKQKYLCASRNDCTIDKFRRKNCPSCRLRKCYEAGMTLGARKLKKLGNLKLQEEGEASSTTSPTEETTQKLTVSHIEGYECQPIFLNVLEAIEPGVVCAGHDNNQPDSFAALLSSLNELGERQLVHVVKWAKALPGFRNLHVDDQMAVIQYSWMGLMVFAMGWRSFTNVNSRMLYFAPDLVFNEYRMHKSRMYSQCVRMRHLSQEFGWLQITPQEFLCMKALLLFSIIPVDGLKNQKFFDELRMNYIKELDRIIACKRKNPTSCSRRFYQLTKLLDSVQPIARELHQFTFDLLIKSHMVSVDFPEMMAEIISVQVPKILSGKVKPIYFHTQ
How it was run: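 AR-bla HEK293 reporter cells; 4 h settle at 37C/5% CO2; compound + R1881 agonist, 16 h at 37C; LiveBLAzer B/G FRET substrate 2 h RT; fluorescence intensity read. qHTS format.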

[16] = target: Androgen receptor (Homo sapiens) (UniProt P10275); experiment: qHTS assay to identify small molecule agonists of the androgen receptor (AR) signaling pathway (AID 743036; active means well fitted activation curve with a large enough effect in the signal ratio in the repeat runs, with a control signal flat, not every such curve was filed as active; the % refers to the signal ratio)
How it was run: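 Quantitative HTS of the Tox21 10K library in HEK293 cells bearing a stably integrated UAS-controlled beta-lactamase reporter. Compound exposure lasted 16 h at 37C. Reporter activity was detected by FRET substrate fluorescence after 2 h at room temperature.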

[17] = target: Androgen receptor (Homo sapiens) (UniProt P10275); experiment: qHTS assay to identify small molecule agonists of the androgen receptor (AR) signaling pathway using the MDA cell line (AID 743040; further: nearly all actives have a fitted effect of over 20% in size)
How it was run: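 Agonist activity is measured as luciferase luminescence in human MDA-kb2 cells whose MMTV reporter responds to both AR and GR. Compounds in DMSO incubate 16 h at 37C, 0% CO2, and ONE-Glo is read after 30 min.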

[18] = qHTS assay to identify small molecule antagonists of the androgen receptor (AR) signaling pathway using the MDA cell line - cell viability counter screen (AID 743041; further: nearly all actives have a fitted effect of over 45% in size)
How it was run: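 qHTS viability read-out; MDA-kb2 AR-luc; R1881-stimulated; 16 h exposure at 37C, 0% CO2; CellTiter-Fluor, 30 min; fluorescence intensity.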

[19] = target: Androgen receptor (Homo sapiens) (UniProt P10275); experiment: qHTS assay to identify small molecule antagonists of the androgen receptor (AR) signaling pathway using the MDA cell line (AID 743042; further: nearly all actives have a fitted effect of over 55% in size)
How it was run: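 MDA-kb2 cells (human breast carcinoma, stably carrying an MMTV-luciferase reporter responsive to AR and GR) were plated at 3,000 cells/well and preincubated 5 hr at 37C, then given compound plus R1881 agonist for 16 h. ONE-Glo luminescence was read.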

[20] = qHTS assay to test for compound auto fluorescence at 590 nm (red) in HEK293 cell free culture (AID 720683)
How it was run: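 Tox21 10K library compounds were pinned into cell-free DMEM with 10% FBS and fluorescence was read at excitation 540 nm. Activity is expressed as Rose Bengal sodium equivalency.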

Measured: Potency

CCC[C@@H]1C[C@@H](C(=O)N[C@@H]([C@H]2O[C@H](SC)[C@H](OP(=O)(O)O)[C@@H](O)[C@H]2O)[C@H](C)Cl)N(C)C1
not listed: [20]
inactive: all other assays above

Cc1cnc(C(=O)O)c[n+]1[O-]
not listed: [8] | [9] | [15] | [16] | [17] | [19] | [20]
inactive: all other assays above

CC(C)C[C@@H](NC(=O)[C@@H](O)[C@H](N)Cc1ccccc1)C(=O)O
not listed: [4] | [8] | [9] | [12] | [15] | [16] | [17] | [19]
inactive: all other assays above

NC(=O)CC[C@@H]1NC(=O)[C@H](Cc2ccccc2)NC(=O)[C@H](Cc2ccc(O)cc2)NC(=O)[C@@H](N)CSSC[C@@H](C(=O)N2CCC[C@H]2C(=O)N[C@@H](CCCN=C(N)N)C(=O)NCC(N)=O)NC(=O)[C@H](CC(N)=O)NC1=O
not listed: [8] | [9] | [11] | [15] | [16] | [17] | [19] | [20]
inactive: all other assays above

NC(=O)C1c2ccccc2CCc2ccccc21
not listed: [4] | [11] | [12] | [15] | [20]
inactive: all other assays above

c1ccc2cc3c4ccccc4c4ccccc4c3cc2c1
not listed: [8] | [9] | [12] | [15] | [16] | [17] | [19] | [20]
inactive: all other assays above

SC1CCCCC1
not listed: [5] | [9] | [10] | [15] | [16] | [17] | [19] | [20]
inactive: all other assays above

C[Se]CC[C@H](N)C(=O)O
not listed: [12] | [14] | [15] | [16] | [17] | [19] | [20]
inactive: all other assays above
